Calls of active or inactive are those of the source. The calls were made as follows: active = hit-call score of the fitted dose curve at least 0.9, where 1 is the maximum; inactive = score below 0.9.
The molecules below were run against Tyrosine-protein kinase SYK (Homo sapiens) (UniProt P43405) (assay: ERF_FR_ENZ_hSYK: Eurofins (ERF) Enzymatic Radiometric [Km ATP] KinaseProfiler LeadHunter Assay for human Syk Tyrosine Kinase).
Description: ERF_FR_ENZ_hSYK is a biochemical, single-readout assay that uses extracted gene-proteins in a cell-free assay. Measurements were taken 0.5 hour after chemical dosing in a 96-well plate. See Syk Human TK Kinase Enzymatic LANCE Assay [Km ATP], Cerep.ERF_FR_ENZ_hSYK is an assay component calculated from the ERF_FR_ENZ_hSYK assay. It is designed to measure enzyme activity using a type of enzyme reporter as detected by fluorescence intensity with LANCE technology.Data from the assay component ERF_FR_ENZ_hSYK was analyzed at the assay endpoint, ERF_FR_ENZ_hSYK, in the positive analysis fitting direction relative to DMSO as the negative control and baseline of activity. Using a type of enzyme reporter, loss-of-signal activity can be used to understand changes in enzymatic activity as they relate to gene SYK. To generalize the intended target to other relatable targets, this assay endpoint is annotated to the kinase intended target family, where the subfamily is spleen tyrosine kinase.
Syk (h) is incubated with 50 mM Tris pH 7.5, 0.1 mM EGTA, 0.1 mM Na3VO4, 0.1% […], 0.1 mg/ mL poly(Glu, Tyr) 4:1, 10 mM MgAcetate and [gamma-33P]-ATP (specific activity and concentration as required). The reaction is initiated by the addition of the Mg/ATP mix. After incubation for 40 minutes at room temperature, the reaction is stopped by the addition of phosphoric acid to a concentration of 0.5%. […]
`O=C(/C=C/c1ccc(O)cc1)CC(=O)/C=C/c1ccc(O)cc1` was tested, and the outcome was “inactive”.
